FBW7 act = human FBW7 E3 ligase activation, primary screen | normalized activity (activation), % at 26.1 µM | Q969H0 | AID 1259310 | 0.13% of 650,000 active | AlphaScreen FBW7–phospho-cyclin E peptide binding, activator screen; in the data active = normalized activity above about 1.9%;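 note: purified mutant Fbw7 with reduced substrate affinity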
GPR151 ag = activators of human GPR151; Q8TDV0; PathHunter beta-arrestin GPR151 cells, luminescence; activation, % at 11.2 µM; 1% of 650,000 active; AID 1508602; in the data active = activation above about 4.9%;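 note: 0% = median of compound wells and 100% = cells with positive control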
MITF inh = inhibitors of human MITF; O75030; AlphaScreen MITF homodimerization, bead proximity signal; inhibition, % at 2.6 µM; 0.91% of 650,000 active; AID 1259374; in the data active = inhibition above about 50%;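 note: 0% = vehicle wells with protein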
TEAD-YAP inh = TEAD-YAP interaction inhibition. HEK-TIYL cells, TEAD-Gal4/YAP UAS-luciferase luminescence. AID 1259422. 1.4% of 640,000 active. inhibition, % at 9.12 µM; in the data active = inhibition above about 32%;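 note: 0% = median of test compound wells and 100% = reference inhibitor wells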
MITF confirm = human MITF inhibition, confirmation. shares compounds with MITF inh. AlphaScreen MITF homodimerization, biotin/His-MITF beads. inhibition, % at 2.6 µM. 16% of 4,700 active. AID 1259372;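 active = inhibition above a cutoff derived from the DMSO control wells, cut at about 28% in these data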;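 note: 0% = MITF dimer wells with DMSO only; inhibitors lower the bead chemiluminescence by keeping MITF from dimerizing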
AlphaScreen DR = AlphaScreen optical interference, dose response counter-screen | IC50, µM | AlphaScreen optical interference counterscreen, cell-free | shares compounds with MITF inh | 6% of 480 active; call rule not given here
AS interf ctr = counter-screen: compounds optically interfering with AlphaScreen; shares compounds with MITF inh; LysRS AlphaScreen counterscreen, signal interference, triplicate; inhibition, % at 2.6 µM; 7.6% of 4,700 active; AID 1259376;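 active = inhibition above a cutoff derived from the DMSO control wells, cut at about 30% in these data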
* hit, by the source's call; / = not tested or not shown; ! = not confirmed by another sample. Shown are actives, neighbours in structure and some others; about 3.5% of the full set was active somewhere.

SMILES	FBW7 act	GPR151 ag	MITF inh	TEAD-YAP inh	MITF confirm	AS interf ctr	others
CN(C)c1c([N+](=O)[O-])cc([N+](=O)[O-])c2cccnc12	-1	1	54*	7	19	68*
CCN1CCN(CCOc2cc(C)ccc2C(C)C)CC1	0	-2	52*	-3	-7	-2
CCCC(c1nnnn1CCOC)N1CCN(C(c2ccccc2)c2ccccc2)CC1 (centres undefined)	0	0	-8	-15	/	/
Cc1ccc(Oc2ccc(OCC(=O)NCC3CCCO3)cc2)cc1 (centres undefined)	0	0	75*	16	0	11
O=C(CNCCN1CCOCC1)Nc1sc2c(c1C(=O)c1ccccc1)CCCC2	-1	0	74*	6	-3	24
CCN1CCN(CC(=O)Nc2nnc(C)s2)CC1	0	0	74*	4	8	9
CC(Oc1ccc2c(C(F)(F)F)cc(=O)oc2c1)C(=O)NN (centres undefined)	0	4	58*	1	44*	-4	AlphaScreen DR=>6.6
CCN1CCN(CCCOc2ccc(C)cc2Br)CC1	0	-1	63*	0	14	11
Cc1ccc(OCC(=O)Nc2cc(C)on2)c(C)c1	0	-1	-12	-1	/	/
C=CC[C@@H]1/C=C(\C)C[C@H](C)C[C@H](OC)[C@H]2O[C@@](O)(C(=O)C(=O)N3CCCC[C@H]3C(=O)O[C@H](/C(C)=C/[C@@H]3CC[C@@H](O)[C@H](OC)C3)[C@H](C)[C@@H](O)CC1=O)[C@H](C)C[C@@H]2OC	0	0	111*!	9	122*	100*
CN1C(=O)N(C)c2cccc3cccc1c23	0	-1	1	-17	/	/
O=C1N[C@@H](CO)C(=O)N2C[C@@H](NCc3cccc4cccnc34)C[C@@H]12	0	0	-13	-4	/	/
O=C1NC(=O)C(CCCc2ccccc2)(C2CCN(C(=O)Cc3cccc(F)c3)CC2)N1 (centres undefined)	0	-1	51*	0	4	-2
COC(=O)c1ccc(C)c(NS(=O)(=O)c2ccc(F)cc2)c1	0	-2	-1	-4	/	/
COc1ccccc1N1CCN(c2ncnc3sc(C(=O)Nc4ccc(Br)cc4C)c(C)c23)CC1	0	1	4	6	/	/
COc1ccc(OC)c(CN2CCN(Cc3cccc(Cl)c3)CC2)c1	0	-1	73*	-2	7	9
CCOc1ccc(N2C(=O)c3ccccc3NC2c2ccc(C(=O)OC)cc2)cc1 (centres undefined)	0	0	1	-3	/	/
CCOc1ccc(OCC)c(S(=O)(=O)N2CCN(c3ccc(F)cc3)CC2)c1	0	-1	18	6	/	/
O=C(CSc1nc2ncccc2[nH]1)Nc1ccc(Cl)c(F)c1	0	0	-2	2	/	/
CC(C)=CC(=O)Nc1nnc(Cc2ccccc2)s1	0	-1	84*	-3	11	14
O=C(Nc1cccnc1)c1ccc(Br)c(S(=O)(=O)N2CCOCC2)c1	0	-1	3	-6	/	/
COCCSc1nnc(-c2ccncc2)n1C	0	1	59*	6	5	15
Cc1cnc(CNc2cc(-c3cccnc3)nc(-c3cccnc3)n2)nc1	-1	-1	78*	6	13	26
COc1ccc(CN2CCN(Cc3ccc(C(F)(F)F)cc3)CC2)c(OC)c1	0	0	68*	-1	10	13
CCOc1ccc(CN2CCN(Cc3ccc(OCC)cc3)CC2)cc1	0	1	51*	9	-1	-4
O=S(=O)(c1ccccc1)N1CCN(C2CCCCCC2)CC1	0	1	59*	-4	-14	-2
COc1ccc(CNCc2ccc3c(c2)OCO3)cc1OC	1	3	24	-4	/	/
Cc1cccc(N(C)c2ccnc3c(-c4cccc(N)c4)cnn23)c1	0	1	17	-4	/	/
CCOc1cc(CN2CCN(Cc3ccncc3)CC2)ccc1OC	0	1	73*	-3	7	14
